The results in this text go back to PubChem BioAssay (Tox21).

Results filed as inconclusive are left out. Active and inactive are the calls of the source. Calls follow the shape of the dose curve; as a rule, active = well fitted activation curve with a large enough effect in the signal ratio in the repeat runs (not every such curve was filed as active); inconclusive = weak or mixed curves, or effect the other way; inactive = flat fitted curve, though single readings scatter; the % refers to the signal ratio.
% is scaled to controls: 0 for no effect and ±100 for the full control effect.

The experiment can be described thus: qHTS assay to identify small molecule agonists of the endoplasmic reticulum stress response signaling pathway (AID 1159516). As to conditions: ESRE-bla HeLa, ER stress beta-lactamase reporter, 5 h; series mostly up to 61 µM. From the text:
National Center for Advancing Translational Sciences [NCATS]
NIH Chemical Genomics Center [NCGC]
U.S. Environmental Protection Agency [EPA]
National Institutes of Environmental Health Sciences [NIEHS]
National Toxicology Program [NTP]
U.S. Food and Drug Administration [FDA]
Endoplasmic Reticulum (ER) plays an important role in cellular signaling, protein folding/maturation, stress response, lipid biosynthesis, calcium storage and release etc. Under stress conditions, proteins in ER misfold or unfold, and leading to the expression of ER stress responsive genes. ER stress has been associated with a variety of pathophysiological conditions such as cancer, inflammation, neurodegenerative diseases, diabetes, ischemic heart disease etc. To identify the compounds that induce ER stress response, an ER stress reporter cell line, CellSensor ESRE-bla HeLa (Life Technologies, Carlsbad, CA) containing a beta-lactamase reporter gene under control of the Endoplasmic reticulum Stress Response Element (ESRE) was used to screen Tox21 10K compound library.
Tox21 Assay Protocol Summary:
ESRE-bla HeLa cells were dispensed at 1,500 cells/6 uL of assay medium per well into black wall/clear-bottom 1536-well plates using a Multidrop Combi (ThermoFisher Scientific, Waltham, MA) dispenser. After the assay plates were incubated at 37 C and 5% CO2 for an overnight, 23 nL of compounds dissolved in DMSO, positive controls or DMSO only was transferred to the assay plate by a Pintool station (Kalypsys, San Diego, CA). The assay plates were incubated at 37 C and 5% CO2 for 5 hr. One uL of LiveBLAzer B/G FRET substrate (Life Technologies) was added using a Flying Reagent Dispenser (Aurora Discovery, San Diego, CA) and the plates were incubated at room temperature for 2 hr. Fluorescence intensity (405 nm excitation, 460 nm and 530 nm emissions) was measured using an Envision plate reader (PerkinElmer, Shelton, CT).
In general terms: In qHTS, concentration-response curves come from the screen itself.
Turning to `CC(CC=O)CC(C)(C)C` (stereo not given), the result was inactive.

For `Cc1ccc(-c2ncc(Cl)cc2-c2ccc(S(C)(=O)=O)cc2)cn1`, the compound was classed as inactive.

`COc1cc(C(=O)NCc2ccc(OCCN(C)C)cc2)cc(OC)c1OC`: the result was inactive.

In the case of `CC(C)NNC(=O)c1ccncc1`, the call was inactive.

With `CCOc1ccccc1OCC`, the call was inactive.

As for `Cc1ncc([C@@H](CCCCCCc2ccc3c(n2)NCCC3)CC(=O)O)cn1`, the result was inactive.

Consider `CC(CO)(CO)[N+](=O)[O-]`, for which the outcome was inactive.

On to `COCCOC[C@H](CC1(C(=O)NC2CCC(C(=O)O)CC2)CCCC1)C(=O)Oc1ccc2c(c1)CCC2` (stereo not given in full), for which the result was inactive.

On to `Cc1onc(-c2c(Cl)cccc2Cl)c1C(=O)Cl`, for which the outcome was inactive.

For `CCC(C)(CCCC(C)C)OC(C)=O` (stereo not given), the call was inactive.

For the compound `O=C(O)Cc1csc(-c2ccc(Cl)cc2)n1`, the compound was classed as inactive.

Turning to `CO[Si](C)(OC)c1ccccc1`, the result was inactive.

In the case of `Clc1cc(Cl)cc(Cl)c1`, the result was inactive.

Take `CCCCc1ccc2c(n1)[C@@H](c1ccc(OC)cc1C[C@H](C)C(=O)O)[C@H](C(=O)O)[C@H]2c1ccc2c(c1)OCO2`: the compound was classed as inactive.

As for `CCCn1cc[n+](C)c1C`, the result was inactive.

With `CCCC[N+](C)(CCCC)CCCC`, the outcome was inactive.

Take `CCCCCCCCCCOc1cc2c(=O)c(C(=O)OCC)c[nH]c2cc1OCC`: the activation is 2.24% [at 6.95 µM] (inactive).

`C[C@@H]1CCC[C@H](C)N1`: the outcome was inactive.

On to `NC(N)=NCCN1CCCCCCC1`, for which the activation was 2.69% [at 0.628 µM] (inactive).

On to `O=C1c2ccccc2C(=O)c2cc(O)ccc21`, for which the compound was called inactive.

On to `C1CCC2(CCCCO2)OC1`, for which the result was inactive.

With `O=C(O)CC(C(=O)O)S(=O)(=O)O` (stereo not given), the compound was classed as inactive.

For the compound `CC(C)[C@H]1CC[C@@H](C)CC1=O`, the compound was classed as inactive.

As to `CO/N=C(\C(=O)N[C@@H]1C(=O)N2C(C(=O)O)=C(CSc3nc(=O)c(O)nn3C)CS[C@H]12)c1csc(N)n1`, the result was inactive.

As to `CC1=CCC(O)(C(C)C)CC1` (stereo not given), the result was inactive.

Regarding `O=S(=O)(O)c1cccc(S(=O)(=O)O)c1`, the compound was called inactive.

For `CCCCCCCCCC[N+](C)(C)[O-]`, the result was inactive.

As for `CN1CCN(c2cc3c(nn2)Oc2ccccc2N3C)CC1`, the compound was called inactive.

Take `CC(=O)O[C@@]12CO[C@@H]1C[C@H](O)[C@@]1(C)C(=O)[C@H](O)C3=C(C)[C@@H](OC(=O)[C@H](O)[C@@H](NC(=O)OC(C)(C)C)c4ccccc4)C[C@@](O)([C@@H](OC(=O)c4ccccc4)[C@H]21)C3(C)C`: the result was inactive.

As for `CCOC(=O)C1=NOC(c2ccccc2)(c2ccccc2)C1`, the compound was classed as inactive.

With `CC1=NN(c2cc(S(=O)(=O)O)ccc2Cl)C(=O)C1N=Nc1ccccc1` (stereo not given), the compound was classed as inactive.

Take `CCOC(=O)c1ccccc1`: the outcome was inactive.

For the compound `CC(=O)Oc1cccc(C)c1`, the call was inactive.

As for `NO`, the call was inactive.

As for `CC(C)(C#N)Nc1nc(Cl)nc(NC2CC2)n1`, the outcome was inactive.

As for `C=CN1CCCCCC1=O`, the compound was called inactive.

`CC(C)(C)C(=O)Oc1ccc(S(=O)(=O)Nc2ccccc2C(=O)NCC(=O)O)cc1`: the compound was called inactive.

As to `NC(=O)NC1N=C([O][Al])NC1=O` (stereo not given), the compound was classed as inactive.

In the case of `CCOCC(C)O` (stereo not given), the result was inactive.

With `Cc1ccc(-c2ccccc2C#N)cc1`, the compound was called inactive.
